Measurements: PubChem BioAssay AID1159580 (chemical genetic matrix, 2015)
Hit rate of the full screen: of about 5,500 compounds, about 2,000 (36%) were called active. About 18% were inconclusive and are not listed. No stated cut-off is given here; in the data, active means normalized growth mostly below about 0.91 (no sharp cut-off); inconclusive means no clear call, values can overlap the other calls; inactive means mostly above about 0.92. The list shows a part of the results.

Test: chemical genetic growth profiling, strain panel (AID 1159580);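 further: tested at 20 µM; growth read once vehicle control cultures reached saturation at 30 °C; 1 = growth at the plate median or of vehicle wells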
Details: growth OD

Measured: normalized growth

N#C/C(=C\c1ccc(O)cc1)C(=O)O
inactive: S. cerevisiae deletion strains, locus YJR075W, strain HOC1, stronger effect = lower value 0.979 | S. cerevisiae deletion strains, locus YKL009W, strain mrt4, stronger effect = lower value 0.963 | S. cerevisiae deletion strains, locus YKL068W, stronger effect = lower value 0.999 | S. cerevisiae deletion strains, locus YKL085W, strain MDH1 (second series), stronger effect = lower value 0.973 | S. cerevisiae deletion strains, locus YKL085W, strain MDH1, stronger effect = lower value 0.973 | S. cerevisiae deletion strains, locus YKL160W, strain elf1, stronger effect = lower value 0.988 | S. cerevisiae deletion strains, locus YKL190W, strain CNB1, stronger effect = lower value 0.992 | S. cerevisiae deletion strains, locus YKR001C, strain vps1, stronger effect = lower value 1.01 | S. cerevisiae deletion strains, locus YKR026C, strain gcn3, stronger effect = lower value 0.97 | S. cerevisiae deletion strains, locus YKR091W, strain srl3, stronger effect = lower value 0.994 | S. cerevisiae deletion strains, locus YLL001W, strain dnm1, stronger effect = lower value 0.994 | S. cerevisiae deletion strains, locus YLL026W, stronger effect = lower value 1.01 | S. cerevisiae deletion strains, locus YLL041C, strain sdh2, stronger effect = lower value 0.995 | S. cerevisiae deletion strains, locus YLR027C, strain aat2, stronger effect = lower value 1.01 | S. cerevisiae deletion strains, locus YLR039C, strain RIC1, stronger effect = lower value 0.981 | S. cerevisiae deletion strains, locus YLR058C, strain SHM2, stronger effect = lower value 0.979 | S. cerevisiae deletion strains, locus YLR102C, strain apc9, stronger effect = lower value 0.988 | S. cerevisiae deletion strains, locus YLR113W, strain HOG1, stronger effect = lower value 1.01 | S. cerevisiae deletion strains, locus YLR221C, strain rsa3, stronger effect = lower value 0.984 | S. cerevisiae deletion strains, locus YLR258W, strain gsy2, stronger effect = lower value 1 | S. cerevisiae deletion strains, locus YLR262C, strain YPT6 (second series), stronger effect = lower value 0.993 | S. cerevisiae deletion strains, locus YLR262C, strain YPT6, stronger effect = lower value 0.97 | S. cerevisiae deletion strains, locus YLR268W, strain sec22, stronger effect = lower value 0.985 | S. cerevisiae deletion strains, locus YLR320W, strain mms22, stronger effect = lower value 1.03 | S. cerevisiae deletion strains, locus YLR330W, strain CHS5, stronger effect = lower value 0.992 | S. cerevisiae deletion strains, locus YLR342W, strain FKS1 (second series), stronger effect = lower value 1.07 | S. cerevisiae deletion strains, locus YLR342W, strain FKS1, stronger effect = lower value 1.01 | S. cerevisiae deletion strains, locus YLR357W, strain rsc2, stronger effect = lower value 0.989 | S. cerevisiae deletion strains, locus YLR370C, strain arc18, stronger effect = lower value 0.995 | S. cerevisiae deletion strains, locus YLR371W, strain rom2, stronger effect = lower value 1.01 | S. cerevisiae deletion strains, locus YLR384C, strain iki3, stronger effect = lower value 1 | S. cerevisiae deletion strains, locus YLR418C, strain cdc73, stronger effect = lower value 0.953 | S. cerevisiae deletion strains, locus YML016C, strain PPZ1, stronger effect = lower value 0.992 | S. cerevisiae deletion strains, locus YML032C, strain rad52, stronger effect = lower value 1.03 | S. cerevisiae deletion strains, locus YML120C, strain ndi1, stronger effect = lower value 0.994 | S. cerevisiae deletion strains, locus YML124C, strain tub3, stronger effect = lower value 0.999 | S. cerevisiae deletion strains, locus YMR058W, strain fet3, stronger effect = lower value 0.988 | S. cerevisiae deletion strains, locus YMR078C, strain ctf18, stronger effect = lower value 0.998 | S. cerevisiae deletion strains, locus YMR125W, strain sto1, stronger effect = lower value 0.96 | S. cerevisiae deletion strains, locus YMR129W, stronger effect = lower value 0.982 | S. cerevisiae deletion strains, locus YMR205C, strain PFK2, stronger effect = lower value 1.04 | S. cerevisiae deletion strains, locus YMR223W, strain ubp8, stronger effect = lower value 1.04 | S. cerevisiae deletion strains, locus YMR231W, strain pep5, stronger effect = lower value 1.01 | S. cerevisiae deletion strains, locus YMR263W, strain SAP30, stronger effect = lower value 0.962 | S. cerevisiae deletion strains, locus YMR307W, strain GAS1, stronger effect = lower value 1.12 | S. cerevisiae deletion strains, locus YNL067W, strain RPL9B, stronger effect = lower value 0.974 | S. cerevisiae deletion strains, locus YNL071W, strain lat1, stronger effect = lower value 0.998 | S. cerevisiae deletion strains, locus YNL128W, strain TEP1, stronger effect = lower value 0.927 | S. cerevisiae deletion strains, locus YNL153C, strain GIM3, stronger effect = lower value 0.953 | S. cerevisiae deletion strains, locus YNL183C, strain NPR1, stronger effect = lower value 0.993 | S. cerevisiae deletion strains, locus YNL209W, strain ssb2, stronger effect = lower value 0.997 | S. cerevisiae deletion strains, locus YNL233W, strain BNI4, stronger effect = lower value 0.997 | S. cerevisiae deletion strains, locus YNL248C, strain rpa49, stronger effect = lower value 0.963 | S. cerevisiae deletion strains, locus YNL250W, strain rad50, stronger effect = lower value 0.968 | S. cerevisiae deletion strains, locus YNL271C, strain bni1, stronger effect = lower value 1.01 | S. cerevisiae deletion strains, locus YNL298W, strain CLA4, stronger effect = lower value 1 | S. cerevisiae deletion strains, locus YNL307C, strain MCK1, stronger effect = lower value 1.03 | S. cerevisiae deletion strains, locus YNL322C, strain KRE1 (second series), stronger effect = lower value 0.996 | S. cerevisiae deletion strains, locus YNL322C, strain KRE1, stronger effect = lower value 0.977 | S. cerevisiae deletion strains, locus YNR049C, strain mso1, stronger effect = lower value 0.996 | S. cerevisiae deletion strains, locus YNR052C, strain pop2, stronger effect = lower value 1 | S. cerevisiae deletion strains, locus YOL006C, strain TOP1, stronger effect = lower value 0.912 | S. cerevisiae deletion strains, locus YOL012C, strain htz1 1.16 | S. cerevisiae deletion strains, locus YOL147C, strain pex11, stronger effect = lower value 0.998 | S. cerevisiae deletion strains, locus YOR001W, strain rrp6, stronger effect = lower value 0.982 | S. cerevisiae deletion strains, locus YOR061W, strain CKA2, stronger effect = lower value 0.954 | S. cerevisiae deletion strains, locus YOR069W, strain VPS5, stronger effect = lower value 0.992 | S. cerevisiae deletion strains, locus YOR070C, strain gyp1, stronger effect = lower value 1 | S. cerevisiae deletion strains, locus YOR080W, strain dia2, stronger effect = lower value 0.996 | S. cerevisiae deletion strains, locus YOR083W, strain WHI5, stronger effect = lower value 0.978 | S. cerevisiae deletion strains, locus YOR106W, strain vam3, stronger effect = lower value 0.997 | S. cerevisiae deletion strains, locus YOR136W, strain idh2, stronger effect = lower value 1 | S. cerevisiae deletion strains, locus YOR144C, strain elg1, stronger effect = lower value 0.993 | S. cerevisiae deletion strains, locus YOR184W, strain ser1, stronger effect = lower value 1.08 | S. cerevisiae deletion strains, locus YOR231W, strain MKK1, stronger effect = lower value 1.04 | S. cerevisiae deletion strains, locus YOR265W, strain rbl2, stronger effect = lower value 1 | S. cerevisiae deletion strains, locus YOR270C, strain vph1, stronger effect = lower value 0.989 | S. cerevisiae deletion strains, locus YOR290C, strain snf2, stronger effect = lower value 0.958 | S. cerevisiae deletion strains, locus YOR316C, strain cot1, stronger effect = lower value 0.985 | S. cerevisiae deletion strains, locus YPL051W, strain arl3, stronger effect = lower value 0.988 | S. cerevisiae deletion strains, locus YPL055C, strain LGE1, stronger effect = lower value 0.908 | S. cerevisiae deletion strains, locus YPL078C, strain atp4, stronger effect = lower value 0.971 | S. cerevisiae deletion strains, locus YPL106C, strain sse1, stronger effect = lower value 1 | S. cerevisiae deletion strains, locus YPL240C, strain hsp82, stronger effect = lower value 0.986 | S. cerevisiae deletion strains, locus YPL241C, strain CIN2, stronger effect = lower value 0.985 | S. cerevisiae deletion strains, locus YPL256C, strain CLN2, stronger effect = lower value 1.09 | S. cerevisiae deletion strains, locus YPR119W, strain clb2, stronger effect = lower value 1 | S. cerevisiae deletion strains, locus YPR141C, strain kar3, stronger effect = lower value 0.977 | S. cerevisiae deletion strains, locus YPR163C, strain tif3, stronger effect = lower value 1.01 | S. cerevisiae deletion strains, locus YPR167C, strain met16, stronger effect = lower value 0.984 | S. cerevisiae deletion strains, strain wtn01, stronger effect = lower value 0.977 | S. cerevisiae strains, strain wild type, stronger effect = lower value 0.983
